# Results published in paper PMC4552634, “A New Set of Chemical Starting Points with Plasmodium falciparum Transmission-Blocking Potential for Antimalarial Drug Discovery” (PLoS ONE, 2015).
# Where two headings read alike, the source gives them in different places. Out of some 13,000 compounds screened, about 3,200 (25%) showed an effect of 50% or more. This is one part of the list.
# Test system: P. falciparum stage V gametocytes
# Parameters: BacTiter-Glo ATP luminescence viability of purified stage V gametocytes in 384-well plates, per cent inhibition versus DMSO
# Settings: 48 h, 5 µM, inhibitor
SMILES,% Inhibition [%],% Inhibition (% Inhibition) [%]
CC1(C)CCC(C)(C)c2c1ccc(C1CCN(CCCCNC(=O)c3ccc(-c4ccc(C#N)cc4)cc3)CC1)c2O [TCMDC-135505],91.89,–
CC(C)c1ccc(NC(=O)c2ccc(C(=O)NC3CCN(Cc4ccccc4)CC3)cc2)cc1 [TCMDC-136752],-24.91,–
CC(C)N1CCN(c2ccc(OCCCCN3CCN(c4cccc(Cl)c4Cl)CC3)c(C(F)(F)F)c2)CC1 [TCMDC-136646],-6.976,–
CCCCCN1CCC(NS(=O)(=O)c2cccc(C(=O)Nc3cccc(C(F)(F)F)c3)c2)C1 (stereo not drawn) [TCMDC-132488],-38,–
O=C(/C=C/c1ccc(Cl)c(Cl)c1)NCCCCN1CCCN(C(=O)Nc2ccc(F)c(Cl)c2)CC1 [TCMDC-135931],-30.88,–
O=C(Nc1ccc(C(F)(F)F)cc1)c1cc(Br)cnc1NCCCn1ccnc1 [TCMDC-136699],4.282,–
O=C(Cc1cccc(O)c1)Nc1ccc(-c2cccc(-c3nc4ccc(C(F)(F)F)cc4[nH]3)c2)cc1 [TCMDC-132176],0.6072,–
O=c1cc(NC[C@H]2CCC[C@@H]2NC2CCCc3c2[nH]c2ccccc32)[nH]c2ccccc12 (stereo partly drawn) [TCMDC-139785],10.53,–
Cc1cccc2nc(-c3cccc(-c4ccc(CNCc5cccc(N)c5)cc4)c3)[nH]c12.O=C(O)C(F)(F)F [TCMDC-132930],-5.493,–
COc1cc(C(F)(F)F)c2cc(CNCCCNc3nc4ccccc4[nH]3)[nH]c2c1 [TCMDC-140014],33.56,–
CC(C)Sc1nncc(-c2cnnc(SC(C)C)n2)n1 [TCMDC-123740],3.174,–
CCN(CC)CCN(CCN(CC)CC)c1ccc2c(c1)Sc1c(Cl)ccc(Cl)c1S2 [TCMDC-137934],63.92,–
COCCOc1cccc(CN2CCC(c3cc4nc(C)cc(C(F)(F)F)n4n3)C2)c1 (stereo not drawn) [TCMDC-134506],-5.307,–
COC(=O)c1c(NC(=O)c2cccc(C(F)(F)F)c2)sc2c1CCN(Cc1ccccc1)C2 [TCMDC-125828],-72.37,–
CCCN(CCCCNC(=O)c1ccc(-c2cccnc2)cc1)C1CCc2c(O)cccc2C1 (stereo not drawn) [TCMDC-139071],-19.52,–
Cc1ccc(OCCCON2C(N)=NC(N)=NC2(C)C)cc1C [TCMDC-131650],7.659,–
Cc1ccc(CNC(=O)[C@H](CC(C)C)Nc2cc(C)nc(NCc3ccccc3C)n2)cc1 [TCMDC-134910],-39.78,–
COc1ccc2nccc([C@@H](O)CN3CCC(NCc4cc5cccnc5[nH]4)CC3)c2n1 [TCMDC-140769],87.86,–
COc1ccc(-c2nc(NC(=O)CS(=O)(=O)c3ccccc3)sc2C)cc1 [TCMDC-123525],48.52,–
CN(CCN)Cc1cccc(-c2cccc(-c3nc4ccc(C(F)(F)F)cc4[nH]3)c2)c1 [TCMDC-132818],68,–
CC(C)COc1ccc2ccccc2c1CNCCCCCCNCc1c(OCC(C)C)ccc2ccccc12 [TCMDC-137972],129.3,–
COc1ccccc1N1CCN(C(C(=O)NCc2ccc3c(c2)OCO3)c2ccc(C)cc2)CC1 (stereo not drawn) [TCMDC-135503],-4.748,–
O=C(/C=C/c1ccccc1Cl)Nc1ccc(Br)c(OCCN2CCC(O)(c3ccccc3)CC2)c1 [TCMDC-140960],2.038,–

SMILES,% Inhibition [%],% Inhibition (% Inhibition) [%]
Cc1ccc(C(=O)Nc2ccc(C)c(OC3CCN(Cc4ccco4)C3)c2)cc1 (stereo not drawn) [TCMDC-133986],48.65,–
CN1CCCC1CCNCc1cccc(-c2cnc(N3CCCC(C)(C)C3)nc2)c1 (stereo not drawn) [TCMDC-133144],90.28,–
O=C(Nc1cccc(C(F)(F)F)c1)c1ccc(S(=O)(=O)NCC2CCCN(CC3CCCCC3)C2)cc1 (stereo not drawn) [TCMDC-132777],92.44,–
Cc1cc(NC(=O)Nc2cccc(N(C)C)c2)c2ccccc2n1 [TCMDC-138955],-40.58,–
Cc1noc(C)c1C(=O)N1CCCC(c2[nH]c3c(C)cccc3c2-c2ccncc2)C1 (stereo not drawn) [TCMDC-125361],56.42,–
COc1cccc(Cc2c(C)nc3nc(N)nc(N)c3c2C)c1 [TCMDC-137650],36.32,–
CC(C)(CNCc1cccc(Oc2ccccc2)c1)c1nc(-c2ccc(Cl)c(O)c2)c(-c2ccnc(N)n2)[nH]1 [TCMDC-141167],23.98,–
Cc1cccc2[nH]c(-c3ccc(-c4ccc(CN5CCCC5CN)cc4)cc3)nc12 (stereo not drawn) [TCMDC-132999],66.58,–
CCc1cn2c3c(cc(C(=O)N[C@@H](Cc4cc(F)cc(F)c4)[C@H](O)CNC4CCOCC4)cc13)N(C)S(=O)(=O)CC2 [TCMDC-135797],26.1,–
CN1CCC(C(=O)N(Cc2ccc(-c3ccc(CNCCc4ccc(S(C)(=O)=O)cc4)cn3)cc2)C2CCN(Cc3ccccc3)CC2)CC1 [TCMDC-141506],104.7,–
CCN1CCN(c2cc(C)c3cc(NC(=O)c4cccc([N+](=O)[O-])c4)ccc3n2)CC1 [TCMDC-125577],8.914,–
CCn1c(-c2nonc2N)nc2c(-c3cccc(NC(=O)Nc4cccc(OC)c4)c3)ncc(OCCCN)c21 [TCMDC-136180],96.94,–
CCCCCCCN(CCCCCCC)CCNc1cc(C)nc2ccccc12 [TCMDC-137555],59.52,–
CSc1ccc2nccc(Nc3ccc(Oc4ccccc4)cc3)c2c1 [TCMDC-138375],-18.84,–
COc1cc(-c2nnc(SCC(=O)Nc3cc(C)on3)n2C)cc(OC)c1O [TCMDC-123652],-77.31,–
Cc1noc(NC(=O)c2sc3ccccc3c2O)c1C [TCMDC-124523],7.208,–
C=CCc1ccc(C[C@H](NC(=O)OC(C)(C)C)C(=O)OC)cc1 [TCMDC-138140],103.3,–
CN1Cc2ccc(NS(=O)(=O)c3ccc(-c4ccoc4)cc3)cc2C1 [TCMDC-141495],67.76,–
Cc1cccc2nc(-c3ccc(-c4cccc(C(=O)NCCN5CCCC5)c4)s3)[nH]c12 [TCMDC-132317],13.21,–
CS(=O)(=O)c1cccc(-c2cnc(N)c3cc(-c4ccc(F)cc4)ccc23)c1 [TCMDC-134492],11.87,–
Cc1ccc(O)cc1Nc1ccnc2ccc(C(C)(C)C)cc12 [TCMDC-138885],-11.57,–
CCCCCCCCn1c2c(c(=N)c3c1CCC3)CCC2 [TCMDC-125309],92.39,–
Cc1cc(Nc2ccc(Cl)cc2)n2nc(C(F)(F)F)nc2n1 [TCMDC-123826],-17.3,–

SMILES,% Inhibition [%],% Inhibition (% Inhibition) [%]
Cc1cc(CNCCCCCCNCc2cccc([N+](=O)[O-])c2)ccc1O [TCMDC-140413],32.63,–
Cc1cc(N(C)C)nc(Nc2ccc(NC(=O)Nc3ccccc3)cc2)n1 [TCMDC-124961],-7.652,–
O=C(O)C(F)(F)F.c1ccc2[nH]c(-c3ccc(-c4ccc(CN5CCN(c6ccncc6)CC5)cc4)cc3)nc2c1 [TCMDC-133830],15.5,–
Cc1[nH]c2ccccc2c1C(=O)CSc1nn(-c2ccccc2)c(=S)s1 [TCMDC-124893],60.68,–
Cc1[nH]c(C)c(-c2ccc(Oc3ccc(O)cc3)cc2)c(=O)c1Cl [TCMDC-136135],-17.77,–
CC(=O)Nc1nc(C(=O)Nc2cccc(-c3ccc(-c4nc5ccc(F)cc5[nH]4)cc3)c2)cs1 [TCMDC-137126],7.232,–
COc1ccc2c(c1)[nH]c1c(/C=C/c3ccc([N+](=O)[O-])cc3)nccc12 [TCMDC-125486],8.204,–
CCCCCCCN1CCC(NC(=O)Nc2ccnc3ccc(OC)cc23)C(CO)C1.O=C(O)C(=O)O (stereo not drawn) [TCMDC-139969],-36.82,–
O=C(NCCCCN1CC=C(c2ccc3c(c2OCc2ccccc2)CCCC3)CC1)c1ccc(-c2ccc(C(F)(F)F)cc2)cc1 [TCMDC-138746],-33.61,–
CN(C)CCOc1ccnc2ccc(NC(=O)Cc3ccc(-c4ccncc4)c4ccccc34)cc12 [TCMDC-139162],6.193,–
COc1ccc2nccc([C@@H](O)CN3CCC(NCc4nc5c(cc4Cl)SCC(=O)N5)C(F)C3)c2c1 (stereo partly drawn) [TCMDC-141679],–,-19.09
COc1ccc2nccc(NN=Cc3cccnc3)c2c1 [TCMDC-142032],-14.51,–
COC(=O)C(C)(C)c1ccc(CC(C)NCC(O)c2cccc(C(F)(F)F)c2)cc1 (stereo not drawn) [TCMDC-131482],7.113,–
Cc1[nH]c(-c2ccc(F)cc2)cc1C(=O)NC1CCN(Cc2ccccc2)CC1 [TCMDC-124396],76.63,–
N#Cc1ccc2c(c1)CCN(CCC1CCC(NC(=O)c3cc4cccc(Cl)c4[nH]3)CC1)CC2 (stereo not drawn) [TCMDC-139685],-1.386,–
CC(C)(C)c1ccc(-c2nc3c(ccc4nc(N)nc(N)c43)[nH]2)cc1 [TCMDC-137984],112.2,–
CC1CCCN(S(=O)(=O)c2cc(Br)cc3c2N(C(=O)C2CC2)CC3)C1 (stereo not drawn) [TCMDC-123872],16.45,–
Cc1cccc2[nH]c(-c3ccc(-c4ccc(CNCc5ccccc5)cc4)s3)nc12 [TCMDC-132709],-2.299,–
COC(=O)c1ccc(CC(C)NCC(O)c2cc(Cl)c(N)c(Cl)c2)cc1 (stereo not drawn) [TCMDC-131421],9.503,–
COc1ccc(-n2ncc(C(=O)N3CCC4(C3)C(=O)N(c3ccccc3)c3ccccc34)c2C)cc1 (stereo not drawn) [TCMDC-134122],-6.778,–
COC(=O)c1ccc2nc(-c3ccc(C(=O)NC4CCN(Cc5ccccc5)CC4)s3)[nH]c2c1 [TCMDC-140426],-65.59,–
CC(NC(C)(C)C)C(O)c1ccc(Cl)c(C(F)(F)F)c1 (stereo not drawn) [TCMDC-137910],-2.927,–
CN(C)Cc1cc2c(O)c(Cc3ccccc3)ccc2o1 [TCMDC-124091],7.975,–
